# Values without a mark were called inactive. Records with an inconclusive call do not appear. A call without a number means that no potency is given here. The source made the active and inactive calls. Unless noted, calls come from the whole dose curve; as a rule, active = well fitted curve in the direction sought with a large enough effect in the repeat runs; inconclusive = weak or mixed curves; inactive = no such curve, though single readings can be large; an effect the other way counts as inactive or inconclusive.
# Assays:
# [1] = qHTS assay for small molecules that induce genotoxicity in human embryonic kidney cells expressing luciferase-tagged ATAD5 (AID 651632); note: nearly all actives have a fitted effect of over 15% in size
# How it was run: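 Luminescent reporter readout, HEK293T ATAD5-luc line: 16 hr drug exposure (37C, 5% CO2) followed by Amplite, 30 min RT.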
# [2] = qHTS assay for small molecules that induce genotoxicity in human embryonic kidney cells expressing luciferase-tagged ATAD5 - cell viability (AID 651634; calls by dose curve; note: nearly all actives have a fitted effect of over 25% in size; note: potency is the fitted concentration of half-maximal effect)
# How it was run: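 Viability read: CellTiter-Fluor fluorescence, 30 min at 37C. Cells: HEK293T, luciferase-tagged ATAD5. Exposure: 15.5 hr, 37C, 5% CO2, compound or DMSO vehicle.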
# [3] = qHTS assay for small molecule disruptors of the mitochondrial membrane potential - cell viability (AID 720634; calls by dose curve;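 note: human HepG2 liver cancer cells; series mostly up to about 83 µM; nearly all actives have a fitted effect of over 20% in size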)
# How it was run: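 HepG2, 1 hr compound, 37 C. ATP luminescence via CellTiter-Glo, 30 min RT, same well as m-MPI.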
# [4] = qHTS assay to test for compound auto fluorescence at 590 nm (red) in HepG2 cells (AID 720674)
# How it was run: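 Compound auto-fluorescence is scored relative to Rose Bengal sodium, measured at 540/590 nm in live HepG2 cultures after 1 hr compound contact (37 C, 5% CO2).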
# [5] = qHTS assay to test for compound auto fluorescence at 535 nm (green) in HepG2 cells (AID 720675)
# [6] = qHTS assay to test for compound auto fluorescence at 460 nm (blue) in HEK293 cells (AID 720678)
# How it was run: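 Measured: blue fluorescence (Ex 405/Em 460 nm) of compound-treated HEK293 cells, incubated overnight at 37C with 5% CO2 and scaled to triamterene equivalents.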
# [7] = qHTS assay to test for compound auto fluorescence at 590 nm (red) in HEK293 cells (AID 720679)
# How it was run: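 Using HEK293 cells at 2,000 per well, the screen added 23 nL of each compound after cell attachment and incubated overnight (37C, 5% CO2). The plate reader then captured red-label fluorescence, Ex/Em 540/590nm.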
# [8] = qHTS assay to test for compound auto fluorescence at 535 nm (green) in HEK293 cells (AID 720680)
# [9] = qHTS assay to test for compound auto fluorescence at 460 nm (blue) in HEK293 cell free culture (AID 720681)
# How it was run: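 Test compounds were pinned into cell-free culture medium (DMEM with 10% FBS) and fluorescence was read directly at Ex/Em 405/460 nm. Signals were expressed as fluorescence equivalents of triamterene, with DMSO vehicle as control.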
# [10] = qHTS assay to test for compound auto fluorescence at 535 nm (green) in HEK293 cell free culture (AID 720682)
# How it was run: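 Each library compound, or DMSO control, is added by pintool to medium alone, comprising DMEM and 10% FBS. Emission at 535 nm following 485 nm excitation is quantified against fluorescein.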
# [11] = qHTS assay to test for compound auto fluorescence at 590 nm (red) in HEK293 cell free culture (AID 720683)
# How it was run: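 Tox21 10K library compounds were pinned into cell-free DMEM with 10% FBS and fluorescence was read at excitation 540 nm. Activity is expressed as Rose Bengal sodium equivalency.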
# [12] = qHTS assay to test for compound auto fluorescence at 590 nm (red) in HepG2 cell free culture (AID 720684)
# How it was run: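 Measured in medium alone (MEM containing 10% FBS) following pintool addition of compound; emission at 590 nm with 540 nm excitation, referenced to Rose Bengal sodium.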
# [13] = qHTS assay to test for compound auto fluorescence at 460 nm (blue) in HepG2 cell free culture (AID 720685)
# How it was run: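 Compound (23 nL) or DMSO pinned into cell-free MEM with 10% FBS; blue fluorescence read at 405/460 nm excitation/emission, expressed as auto-fluorescence equivalency to triamterene.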
# [14] = qHTS assay to test for compound auto fluorescence at 535 nm (green) in HepG2 cell free culture (AID 720686)
# [15] = qHTS assay to test for compound auto fluorescence at 460 nm (blue) in HepG2 cells (AID 720687)
# How it was run: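 Cells (2,000/well in MEM with 10% FBS) attached overnight at 37 C, then were exposed to compound or DMSO for 1 hr at 37 C, 5% CO2. Fluorescence read at Ex/Em 405/460 nm, expressed as triamterene-equivalent signal.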
# [16] = qHTS assay for small molecule disruptors of the mitochondrial membrane potential (AID 720635); note: potency is the fitted concentration of half-maximal effect
# How it was run: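 HepG2 cells (2,000/well) attached overnight at 37C, then took compound for 1 hr at 37C, 5% CO2. Mito-MPS dye was added for 30 min; fluorescence was read at 490/535 nm (monomers) and 540/590 nm (aggregates).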
# [17] = target: Glucocorticoid receptor (Homo sapiens) (UniProt P04150); assay: qHTS assay to identify small molecule agonists of the glucocorticoid receptor (GR) signaling pathway (AID 720691; active = well fitted activation curve with a large enough effect in the signal ratio in the repeat runs, not every such curve was filed as active; the % refers to the signal ratio)
# Glucocorticoid receptor (Homo sapiens), sequence (P04150 whole entry, looked up): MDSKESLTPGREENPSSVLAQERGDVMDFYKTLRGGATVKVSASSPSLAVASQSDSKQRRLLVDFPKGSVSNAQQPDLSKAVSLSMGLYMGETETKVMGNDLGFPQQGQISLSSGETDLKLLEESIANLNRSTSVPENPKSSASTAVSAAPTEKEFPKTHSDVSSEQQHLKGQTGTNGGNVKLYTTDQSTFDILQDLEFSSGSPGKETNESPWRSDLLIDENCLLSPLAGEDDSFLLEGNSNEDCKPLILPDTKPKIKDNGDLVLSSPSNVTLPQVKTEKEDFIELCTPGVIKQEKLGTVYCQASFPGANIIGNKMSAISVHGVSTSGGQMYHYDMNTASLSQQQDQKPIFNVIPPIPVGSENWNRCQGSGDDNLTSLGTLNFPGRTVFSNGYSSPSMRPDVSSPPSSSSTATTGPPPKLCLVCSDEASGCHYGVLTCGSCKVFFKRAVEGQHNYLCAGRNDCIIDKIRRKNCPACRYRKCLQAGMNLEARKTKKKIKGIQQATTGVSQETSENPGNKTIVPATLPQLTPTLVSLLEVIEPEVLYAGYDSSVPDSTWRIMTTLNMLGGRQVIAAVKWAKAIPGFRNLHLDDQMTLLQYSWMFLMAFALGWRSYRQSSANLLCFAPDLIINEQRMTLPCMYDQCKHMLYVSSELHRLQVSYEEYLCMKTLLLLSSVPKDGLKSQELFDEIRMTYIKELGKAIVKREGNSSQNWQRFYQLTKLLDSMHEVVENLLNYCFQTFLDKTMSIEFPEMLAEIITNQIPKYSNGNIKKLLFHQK
# How it was run: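 qHTS in GR-bla HeLa cells: 4 h settling at 37 C/5% CO2, 18 h compound incubation at 37 C, 2 h LiveBLAzer B/G FRET substrate at room temperature, fluorescence intensity measured.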
# [18] = qHTS assay for small molecule agonists of the p53 signaling pathway - cell viability (AID 651633; calls by dose curve; note: nearly all actives have a fitted effect of over 30% in size; note: potency is the fitted concentration of half-maximal effect)
# How it was run: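 p53RE-bla cells, seeded at 4,000 per well and rested 5 h at 37 C/5% CO2, received compounds in DMSO for 16 h at 37 C. CellTiter-Glo was then added, and luminescence was read after 30 min at room temperature to gauge cytotoxicity.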
smiles,measurement,setting,value
CCOC(=O)c1ccc(C2CCC(NC[C@H](O)COc3ccc(O)c(NS(C)(=O)=O)c3)CC2)cc1 (stereo partly drawn),Potency,[1],inactive
same,Potency,[2],inactive
same,Potency,[3],inactive
same,Potency,[4],inactive
same,Potency,[5],inactive
same,Potency,[6],inactive
same,Potency,[7],inactive
same,Potency,[8],inactive
same,Potency,[9],inactive
same,Potency,[10],inactive
same,Potency,[11],inactive
same,Potency,[12],inactive
same,Potency,[13],inactive
same,Potency,[14],inactive
same,Potency,[15],inactive
Cc1cc(-c2ccc(N=Nc3cc(S(=O)(=O)O)c4ccccc4c3N)c(C)c2)ccc1N=Nc1cc(S(=O)(=O)O)c2ccccc2c1N,Potency,[1],inactive
same,Potency,[3],inactive
same,Potency,[16],12.3 µM (active)
same,Potency,[4],inactive
same,Potency,[5],inactive
same,Potency,[6],inactive
same,Potency,[7],inactive
same,Potency,[8],inactive
same,Potency,[9],inactive
same,Potency,[10],inactive
same,Potency,[11],inactive
same,Potency,[12],inactive
same,Potency,[13],inactive
same,Potency,[14],inactive
same,Potency,[15],inactive
same,Potency,[17],inactive
CCO[C@@H]1O[C@H](C(COCc2ccccc2)OCc2ccccc2)[C@H](OCc2ccccc2)[C@H]1O (stereo partly drawn),Potency,[1],inactive
same,Potency,[18],inactive
same,Potency,[16],11.4 µM (active)
same,"fluorescence, relative to Rose Bengal",[4],-0.664% [at 18.6 µM]
same,"fluorescence, % of fluorescein control",[5],-0.0707% [at 18.6 µM]
same,"fluorescence, % of triamterene",[6],-0.0314% [at 18.6 µM]
same,"fluorescence, % of fluorescent control",[7],0.894% [at 18.6 µM]
same,"fluorescence, % of fluorescein",[8],-0.012% [at 18.6 µM]
same,"fluorescence, % of fluorescent control",[9],0.118% [at 18.6 µM]
same,activity change,[10],"-0.0677% [at 18.6 µM, stronger effect = higher value]"
same,"fluorescence, % of Rose Bengal",[12],-0.0599% [at 18.6 µM]
same,"fluorescence, % of fluorescent control",[13],-0.0414% [at 18.6 µM]
same,"fluorescence, % of fluorescein control",[14],-0.102% [at 18.6 µM]
same,"fluorescence, % of fluorescent control",[15],-0.0213% [at 18.6 µM]
same,Potency,[17],inactive
Cc1cc(C(C#N)c2ccc(Cl)cc2)c(Cl)cc1NC(=O)c1cc(I)cc(I)c1O (stereo not drawn),Potency,[1],inactive
same,Potency,[18],3.35 µM (active)
same,Potency,[16],2.37 µM (active)
same,Potency,[4],inactive
same,Potency,[5],inactive
same,Potency,[6],inactive
same,Potency,[7],inactive
same,Potency,[8],inactive
same,Potency,[9],inactive
same,Potency,[10],inactive
same,Potency,[11],inactive
same,Potency,[12],inactive
same,Potency,[13],inactive
same,Potency,[14],inactive
same,Potency,[15],inactive
same,Potency,[17],inactive
COC(=O)C1=C(C)NC(C)=C(C(=O)OCCN2CCN(C(c3ccccc3)c3ccccc3)CC2)C1c1cccc([N+](=O)[O-])c1 (stereo not drawn),Potency,[1],inactive
same,Potency,[2],11.9 µM (active)
same,Potency,[16],10.6 µM (active)
same,Potency,[4],inactive
same,Potency,[5],inactive
same,Potency,[6],inactive
same,Potency,[7],inactive
same,Potency,[8],inactive
same,Potency,[9],inactive
same,Potency,[10],inactive
same,Potency,[11],inactive
same,Potency,[12],inactive
same,Potency,[13],inactive
same,Potency,[14],inactive
same,Potency,[15],inactive
same,Potency,[17],inactive
